# Experiments:
# Assay type in all cases: functional
# Plasmodium falciparum [1] = test: GSK_TCMDC: Inhibition of Plasmodium falciparum 3D7 in whole red blood cells, using parasite LDH activity as an index of growth. Test compounds present at 2uM
# Plasmodium falciparum [2] = test: GSK_TCMDC: Inhibition of Plasmodium falciparum Dd2 in whole red blood cells, using parasite LDH activity as an index of growth. Test compounds present at 2uM
# HepG2 = test: GSK_TCMDC: Percent inhibition of human HepG2 cell line. Test compounds present at 10uM.
Compound,Inhibition (Plasmodium falciparum [1]) [%],Inhibition (Plasmodium falciparum [2]) [%],Inhibition (HepG2) [%]
O=C(O)C(F)(F)F.O=S(=O)(NCCN1CCCC1)c1ccc(-c2ccc(CNCc3ccccc3)cc2)cc1F,83,39,35
CCc1ccc(N2C(N)=NC(N)=NC2(C)C)cc1.Cl,94,0,51
COc1ccc(-n2nc(C(=O)NCc3ccccc3OC)c3ccccc3c2=O)cc1,100,94,2
CC(=O)Nc1ccc(OCCCCN(Cc2ccccc2OC(F)(F)F)c2ccc(C(F)(F)F)c(C#N)c2)c(Cl)c1,89,96,11
COc1cccc(C(=O)NCc2cccs2)c1OCc1ccccc1,96,0,0
O=C(O)C(F)(F)F.O=C1OC2(CN1CC1CCN(Cc3ccc(-n4ccnc4)cc3)C1)c1ccccc1-c1ccccc12 (configuration not stated),96,0,25
Cc1[nH]c(C)c([N+](=O)[O-])c(=O)c1-c1ccc(Oc2ccc(OC(F)(F)F)cc2)cc1,97,97,0
Cc1ccc(C(=O)Cn2nc(-c3ccc(C)c(S(=O)(=O)N4CCCCC4)c3)ccc2=O)cc1,99,76,6
CNC(=O)c1c(NC(=O)c2cccs2)sc2c1CCCC2,94,2,2
CCNc1cc(C(=O)N[C@@H](Cc2ccccc2)[C@H](O)CNC2(CC)CCCCC2)cc(N2CCCCS2(=O)=O)c1.Cl,98,98,3
C=CCn1c(SCc2c(C)noc2C)nc2scc(-c3cccs3)c2c1=O,88,34,13
COc1ccc(C(=O)Nc2ccc(Nc3nc(C)cc(N(C)C)n3)cc2)c(OC)c1,100,72,34
CCCN(c1ccc(C(F)(F)F)cc1[N+](=O)[O-])S(=O)(=O)C(c1ccccc1)c1ccc(C(F)(F)F)cc1[N+](=O)[O-] (configuration not stated),94,49,0
O=C(CCCCCNC(=O)c1ccc(O)c(-c2ccc(Cl)c(Cl)c2)c1)NCCc1ccc(Cl)c(Cl)c1,97,20,57
COc1ccc2nc3ccccc3c(NCCN3CCN(C)CC3)c2c1,81,10,11
O=C(Nc1ccc2c(c1)CCN2C1CCN(Cc2cccc(C(F)(F)F)c2)C1)c1ccco1 (configuration not stated),95,92,4
COC(=O)c1ccc(CCC(C)NCC(O)c2cccc(C(F)(F)F)c2)cc1.Cl (configuration not stated),99,99,16
O=S(=O)(Nc1cccc(F)c1CNCc1ccccn1)c1ccc(Cl)c(Cl)c1,92,34,45
O=C(Nc1cccc(CN2CCCN(Cc3ccc4c(c3)OCO4)CC2)c1)c1cc2ccccc2s1.O=C(O)C(F)(F)F,95,11,32
COc1ccc2ncc(Cl)c(CCN3C[C@H](CNCc4ccc5c(n4)NC(=O)CS5)[C@H](O)C3)c2n1.Cl,94,16,2
COc1cc2nc(NCCc3ccccc3)nc(NCc3nccs3)c2cc1OC,99,93,1
COc1cccc(Nc2c(C(N)=O)cnc3ccc(-c4ccc([S+](C)[O-])cc4)cc23)c1.O=C(O)C(F)(F)F (configuration not stated),96,100,0
CCCNCc1ccc(-c2ccc(CN(CCOC)C(=O)[C@H]3CCCO3)cc2)nc1.O=C(O)C(F)(F)F,98,6,1
CN(Cc1cccc(C#N)c1)C1CCN(c2cc(NC(=O)c3cccc(F)c3)ccn2)CC1.O=C(O)C(F)(F)F,98,15,0

# From ChEMBL document CHEMBL1157539, “Thousands of chemical starting points for antimalarial lead identification” (Nature, 2010)
